Data on nine sequences can be found in PMC8384837, “Expanding the binding specificity for RNA recognition by a PUF domain”.

Positions count from the first letter of the chain named.

Experiment in all cases: yeast three-hybrid, YBZ-1, SC-Leu-His + 0.5 mM 3-AT, 4 days
Common to all, as to conditions: tags: N-Gal4 AD-HA kept; label: inside an RPR1-promoter hybrid RNA with tandem MS2 sites; ssRNA

One test addresses PUM1 PUF domain R4-MNG (Homo sapiens, UniProt Q14671 828-1176, N971M;H972N;Q975G). The method, boiled down:
(§1)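 The interaction score is the log change in variant frequency from input to selection. Scores were computed in log2 with a pseudocount of 1 for absent variants, using Illumina sequencing of PCR-amplified repeat regions. The input came from four days on SC-Leu and the selection from four days on SC-Leu-His + 0.5 mM 3-AT. The cells were strain YBZ-1 (LexA–MS2 coat fusion, HIS3 reporter) co-expressing Pumilio-1 PUF domain libraries and matching RNA elements from a centromeric plasmid.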

The target in another test is T1, PUM1 PUF domain R6-YRS (Homo sapiens, UniProt Q14671 828-1176, N1043Y;Y1044R;Q1047S).
T1 sequence: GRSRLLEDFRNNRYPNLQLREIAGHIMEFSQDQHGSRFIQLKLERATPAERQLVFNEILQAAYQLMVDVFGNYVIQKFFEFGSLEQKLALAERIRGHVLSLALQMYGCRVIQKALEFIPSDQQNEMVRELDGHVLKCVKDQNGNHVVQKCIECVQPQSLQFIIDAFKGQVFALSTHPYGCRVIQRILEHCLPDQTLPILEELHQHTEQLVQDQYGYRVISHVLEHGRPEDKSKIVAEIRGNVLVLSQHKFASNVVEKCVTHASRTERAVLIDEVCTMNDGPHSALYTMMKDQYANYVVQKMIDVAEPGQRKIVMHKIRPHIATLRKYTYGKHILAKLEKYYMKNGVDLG
The method, boiled down: as §1

The target of a further test is PUM1 PUF domain R3-TYW (Homo sapiens, UniProt Q14671 828-1176, C935T;R936Y;Q939W). Summed up: as §1
For a further test, the target named is PUM1 PUF domain R4-SPV (Homo sapiens, UniProt Q14671 828-1176, N971S;H972P;Q975V). Summed up:
as §1

For a further test, the target named is PUM1 PUF domain R5-RYR (Homo sapiens, UniProt Q14671 828-1176, C1007R;R1008Y;Q1011R). Summed up:
as §1

In a further test the target is T2, PUM1 PUF domain R6-RWK (Homo sapiens, UniProt Q14671 828-1176, N1043R;Y1044W;Q1047K).
T2 sequence: T1 sequence with Y216R, R217W, S220K
The method, boiled down:
as §1

The target in a further test is PUM1 PUF domain R3-EYE (Homo sapiens, UniProt Q14671 828-1176, C935E;R936Y;Q939E). Summed up:
as §1

Another test deals with PUM1 PUF domain R5-KYV (Homo sapiens, UniProt Q14671 828-1176, C1007K;R1008Y;Q1011V). Summed up: as §1
For another test, the target named is PUM1 PUF domain R2-IWD (Homo sapiens, UniProt Q14671 828-1176, N899I;Y900W;Q903D). The method, boiled down: as §1
The next test has as its target PUM1 PUF domain R5-EVC (Homo sapiens, UniProt Q14671 828-1176, C1007E;R1008V;Q1011C). Summed up: as §1

Chain of PUM1 PUF domain R5-EVC (Q14671 828-1176 C1007E/R1008V/Q1011C): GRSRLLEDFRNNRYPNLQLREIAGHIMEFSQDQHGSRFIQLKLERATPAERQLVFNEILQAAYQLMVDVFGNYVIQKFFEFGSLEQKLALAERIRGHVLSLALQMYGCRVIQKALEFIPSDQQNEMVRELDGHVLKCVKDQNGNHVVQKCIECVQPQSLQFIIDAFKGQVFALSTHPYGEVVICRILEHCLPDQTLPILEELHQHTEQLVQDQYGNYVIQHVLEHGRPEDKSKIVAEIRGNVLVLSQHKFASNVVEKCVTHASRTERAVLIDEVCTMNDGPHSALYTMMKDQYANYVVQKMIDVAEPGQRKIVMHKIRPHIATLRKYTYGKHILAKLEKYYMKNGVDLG
Chain of PUM1 PUF domain R4-MNG (Q14671 828-1176 N971M/H972N/Q975G): as the sequence (Q14671 828-1176 C1007E/R1008V/Q1011C) above, with N144M, H145N, Q148G, E180C, V181R, C184Q counted along it
Chain of PUM1 PUF domain R2-IWD (Q14671 828-1176 N899I/Y900W/Q903D): as the sequence (Q14671 828-1176 C1007E/R1008V/Q1011C) above, with N72I, Y73W, Q76D, E180C, V181R, C184Q counted along it

Consider “GGCUAGAACUAGUGGAUCCCCCGGCGCCCGGCGGCUCGAGCCCGGGUAAGUGUACAUAGUCUGCAUGCCGCCGGGCGCCAUGCCUGCAGGUCGACUCUAGAAAACAUG”, for which, in the test with PUM1 PUF domain R4-MNG, the binding signal is 2.1 log2 enrichment (interaction score).

With “GGCUAGAACUAGUGGAUCCCCCGGCGCCCGGCGGCUCGAGCCCGGGUAAGUGAAAAUAGUCUGCAUGCCGCCGGGCGCCAUGCCUGCAGGUCGACUCUAGAAAACAUG”, the binding signal with PUM1 PUF domain R6-YRS is 3.7 log2 enrichment (interaction score).

As for “GGCUAGAACUAGUGGAUCCCCCGGCGCCCGGCGGCUCGAGCCCGGGUAAGUGUAAAUAGUCUGCAUGCCGCCGGGCGCCAUGCCUGCAGGUCGACUCUAGAAAACAUG”, the binding signal with PUM1 PUF domain R3-TYW was 5.67 log2 enrichment (interaction score); with PUM1 PUF domain R4-SPV it was 1.64 log2 enrichment (interaction score); with PUM1 PUF domain R5-RYR, 2.49 log2 enrichment (interaction score); in the test with PUM1 PUF domain R6-RWK it was 6.43 log2 enrichment (interaction score); with PUM1 PUF domain R3-EYE it was 2.67 log2 enrichment (interaction score); with PUM1 PUF domain R5-KYV, 4.2 log2 enrichment (interaction score).

Turning to “GGCUAGAACUAGUGGAUCCCCCGGCGCCCGGCGGCUCGAGCCCGGGUAAGUGUAAAAAGUCUGCAUGCCGCCGGGCGCCAUGCCUGCAGGUCGACUCUAGAAAACAUG”, in the test with PUM1 PUF domain R2-IWD, the binding signal is 2.12 log2 enrichment (interaction score).

For “GGCUAGAACUAGUGGAUCCCCCGGCGCCCGGCGGCUCGAGCCCGGGUAAGUGUAAUUAGUCUGCAUGCCGCCGGGCGCCAUGCCUGCAGGUCGACUCUAGAAAACAUG”, in the test with PUM1 PUF domain R3-EYE, the binding signal was 5.03 log2 enrichment (interaction score).

On to “GGCUAGAACUAGUGGAUCCCCCGGCGCCCGGCGGCUCGAGCCCGGGUAAGUGUCAAUAGUCUGCAUGCCGCCGGGCGCCAUGCCUGCAGGUCGACUCUAGAAAACAUG”, for which the values for the binding signal with PUM1 PUF domain R5-RYR and in the test with PUM1 PUF domain R5-KYV were 4.57 log2 enrichment (interaction score) and 5.44 log2 enrichment (interaction score), respectively.

For “GGCUAGAACUAGUGGAUCCCCCGGCGCCCGGCGGCUCGAGCCCGGGUAAGUGUUAAUAGUCUGCAUGCCGCCGGGCGCCAUGCCUGCAGGUCGACUCUAGAAAACAUG”, the binding signal in the test with PUM1 PUF domain R5-RYR is 4.47 log2 enrichment (interaction score); with PUM1 PUF domain R5-KYV, 4.52 log2 enrichment (interaction score).

Regarding “GGCUAGAACUAGUGGAUCCCCCGGCGCCCGGCGGCUCGAGCCCGGGUAAGUGUGAAUAGUCUGCAUGCCGCCGGGCGCCAUGCCUGCAGGUCGACUCUAGAAAACAUG”, the figures for the binding signal with PUM1 PUF domain R5-EVC and in the test with PUM1 PUF domain R5-RYR were 3.25 log2 enrichment (interaction score) and 2.14 log2 enrichment (interaction score), respectively.

Take “GGCUAGAACUAGUGGAUCCCCCGGCGCCCGGCGGCUCGAGCCCGGGUAAGUGUAUAUAGUCUGCAUGCCGCCGGGCGCCAUGCCUGCAGGUCGACUCUAGAAAACAUG”: in the test with PUM1 PUF domain R4-SPV, the binding signal is 3.71 log2 enrichment (interaction score).
